# Measurements as given in the supplement of paper PMC6089552.
# The whole screen tested about 3,200 compounds, of which about 300 (9.4%) showed activity. This is one part of a sample in which actives are shown more often than they occur. A number with no mark means an inactive call.
# System: A673/TR/shEF
# Assay: cell viability (LOESS-normalised, relative to median of negative controls) (log2 ratio); higher = more viable cells (less compound effect), active = hit call of the paper (over 3 MAD below the median)
# Details: treatment time: 72 h
# How it was run: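 A673/TR/shEF Ewing sarcoma cells were plated at 1,500 per well in 384-well plates and cultured with or without doxycycline, added 24 h before compounds, to induce EWS-FLI1 shRNA knockdown. Library compounds at two or more concentrations, alongside DMSO controls, were applied for three days. Cell viability was measured by CellTiter-Glo luminescence on an Envision reader. Readings were LOESS-corrected per plate, divided by the median of negative controls and log2-transformed, and hits were wells lying at least three median absolute deviations from the median of all screened wells.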
# [1] = 0.25 µM, library screen: screen1, EWS-FLI1 expression: high (no doxycycline)
# [2] = 0.25 µM, library screen: screen1, EWS-FLI1 expression: low (doxycycline-induced shRNA knockdown)
# [3] = 2.5 µM, library screen: screen1, EWS-FLI1 expression: high (no doxycycline)
# [4] = 2.5 µM, library screen: screen1, EWS-FLI1 expression: low (doxycycline-induced shRNA knockdown)
# [5] = 0.25 µM, library screen: screen2, EWS-FLI1 expression: high (no doxycycline)
# [6] = 0.25 µM, library screen: screen2, EWS-FLI1 expression: low (doxycycline-induced shRNA knockdown)
# [7] = 2.5 µM, library screen: screen2, EWS-FLI1 expression: high (no doxycycline)
# [8] = 2.5 µM, library screen: screen2, EWS-FLI1 expression: low (doxycycline-induced shRNA knockdown)
structure (smiles),measurement,setting,value
CC(C)N(C(=O)CCl)c1ccccc1,cell viability (log2),[1],0.0295
same,cell viability (log2),[2],0.0848
same,cell viability (log2),[3],0.154
same,cell viability (log2),[4],0.0575
O=C(O)CNCP(=O)(O)O,cell viability (log2),[1],0.0875
same,cell viability (log2),[2],0.0822
same,cell viability (log2),[3],0.124
same,cell viability (log2),[4],0.106
NCC(O)c1cc(O)c(O)cc1F (stereo not drawn),cell viability (log2),[5],0.233
same,cell viability (log2),[6],0.183
same,cell viability (log2),[7],0.0966
same,cell viability (log2),[8],0.0732
CC(=O)Oc1ccc(Cl)c2cccnc12,cell viability (log2),[1],0.106
same,cell viability (log2),[2],0.136
same,cell viability (log2),[3],0.0698
same,cell viability (log2),[4],0.0992
CCCCOC(=O)c1ccccc1C(=O)OCCCC,cell viability (log2),[1],0.118
same,cell viability (log2),[2],0.0394
same,cell viability (log2),[3],0.0831
same,cell viability (log2),[4],-0.283
CNc1ccccc1C(=O)O,cell viability (log2),[1],0.0696
same,cell viability (log2),[2],0.0258
same,cell viability (log2),[3],0.131
same,cell viability (log2),[4],0.00755
C[CH2][Hg][S]c1ccccc1C(=O)O,cell viability (log2),[1],-0.15 (active)
same,cell viability (log2),[2],-0.123
same,cell viability (log2),[3],-3.6 (active)
same,cell viability (log2),[4],-2.98 (active)
CC(=O)C1=C(O)[C@@H]2[C@H]3c4c[nH]c5cccc(c45)C[C@H]3C(C)(C)N2C1=O,cell viability (log2),[1],0.0498
same,cell viability (log2),[2],0.042
same,cell viability (log2),[3],0.0855
same,cell viability (log2),[4],0.00492
COc1ccc2c(c1O)-c1c(OC)c(OC)cc3c1[C@H](C2)N(C)CC3,cell viability (log2),[1],-0.01
same,cell viability (log2),[2],-0.0109
same,cell viability (log2),[3],0.111
same,cell viability (log2),[4],0.131
COc1cc2c(c(OC)c1OC)-c1ccc(O)c(=O)cc1C(NC(C)=O)CC2 (stereo not drawn),cell viability (log2),[1],0.0964
same,cell viability (log2),[2],0.0193
same,cell viability (log2),[3],-1.1 (active)
same,cell viability (log2),[4],-0.493 (active)
COc1cc2c(c(OC)c1OC)-c1ccc(OC)c(=O)cc1[C@@H](NC(C)=O)CC2,cell viability (log2),"0.025 µM, library screen: screen2, EWS-FLI1 expression: high (no doxycycline)",0.127
same,cell viability (log2),"0.025 µM, library screen: screen2, EWS-FLI1 expression: low (doxycycline-induced shRNA knockdown)",0.0363
same,cell viability (log2),[1],-4.23 (active)
same,cell viability (log2),[2],-0.935 (active)
same,cell viability (log2),[5],-3.33 (active)
same,cell viability (log2),[6],-0.503 (active)
same,cell viability (log2),[3],-4.18 (active)
same,cell viability (log2),[4],-0.869 (active)
same,cell viability (log2),[7],-3.21 (active)
same,cell viability (log2),[8],-0.472 (active)
same,cell viability (log2),"25 µM, library screen: screen2, EWS-FLI1 expression: high (no doxycycline)",-3.45 (active)
same,cell viability (log2),"25 µM, library screen: screen2, EWS-FLI1 expression: low (doxycycline-induced shRNA knockdown)",-0.515 (active)
COc1cc2c(cc1OC)C(=O)c1ccc(OC)c(OC)c1OCC(=O)C2,cell viability (log2),[1],0.0297
same,cell viability (log2),[2],0.0329
same,cell viability (log2),[3],0.104
same,cell viability (log2),[4],0.0978
C=C(C)c1cc2cc(C(C)=O)c(O)cc2o1,cell viability (log2),[1],0.113
same,cell viability (log2),[2],0.098
same,cell viability (log2),[3],0.0228
same,cell viability (log2),[4],0.00912
OCC(O)Cc1ccc2c(c1)OCO2 (stereo not drawn),cell viability (log2),[1],0.0615
same,cell viability (log2),[2],0.039
same,cell viability (log2),[3],0.0501
same,cell viability (log2),[4],0.111
CC1(C)C(=O)[C@@H]2O[C@@H]2[C@@]2(C)C1C[C@@H](O)[C@]1(C)C2CC[C@@]2(C)[C@H](c3ccoc3)OC(=O)C3OC321 (stereo partly drawn),cell viability (log2),[1],0.0599
same,cell viability (log2),[2],0.093
same,cell viability (log2),[3],0.0793
same,cell viability (log2),[4],0.18
CC1(C)C(=O)C=C[C@]2(C)[C@H]3CC[C@@]4(C)[C@H](c5ccoc5)OC(=O)[C@H]5O[C@]54[C@]3(C)[C@H](O)C[C@@H]12,cell viability (log2),[1],-0.0265
same,cell viability (log2),[2],0.039
same,cell viability (log2),[3],0.0641
same,cell viability (log2),[4],0.0262
Cc1ccccc1CN1CCN(Cc2ccc(F)cc2)CC1,cell viability (log2),[1],0.0915
same,cell viability (log2),[2],0.13
same,cell viability (log2),[3],0.113
same,cell viability (log2),[4],0.0962
C[C@H]1CC[C@]2(NC1)O[C@H]1C[C@H]3[C@@H]4CC[C@H]5C[C@@H](O)CC[C@]5(C)[C@H]4CC[C@]3(C)[C@H]1[C@@H]2C,cell viability (log2),[1],0.0391
same,cell viability (log2),[2],1.7e-05
same,cell viability (log2),[3],0.161
same,cell viability (log2),[4],0.0669
C[C@H]1CC[C@]2(NC1)O[C@H]1C[C@H]3[C@@H]4CC[C@H]5C[C@@H](O[C@@H]6O[C@H](CO)[C@H](O[C@@H]7O[C@H](CO)[C@@H](O)[C@H](O[C@@H]8OC[C@@H](O)[C@H](O)[C@H]8O)[C@H]7O[C@@H]7O[C@H](CO)[C@@H](O)[C@H](O)[C@H]7O)[C@H](O)[C@H]6O)CC[C@]5(C)[C@H]4CC[C@]3(C)[C@H]1[C@@H]2C,cell viability (log2),[1],0.0131
same,cell viability (log2),[2],-0.12
same,cell viability (log2),[3],-1.17 (active)
same,cell viability (log2),[4],-1.98 (active)
C[C@@H]1CC[C@@]2(OC1)O[C@H]1[C@@H](O)[C@H]3[C@@H]4CC[C@H]5C[C@@H](O[C@@H]6O[C@H](CO)[C@H](O[C@@H]7O[C@H](CO)C(O)[C@H](O[C@@H]8OC[C@@H](O)[C@H](O)[C@H]8O)[C@H]7O[C@@H]7O[C@H](CO)[C@H](O)[C@H](O[C@@H]8O[C@H](CO)[C@@H](O)[C@H](O)[C@H]8O)[C@H]7O)[C@H](O)[C@H]6O)[C@H](O)C[C@]5(C)[C@H]4CC[C@]3(C)[C@H]1[C@@H]2C (stereo partly drawn),cell viability (log2),[1],0.0473
same,cell viability (log2),[2],0.00355
same,cell viability (log2),[3],0.099
same,cell viability (log2),[4],0.184
